Experiments:
Details in all cases: concentration: 1 μM, replicates: in singlicate; n = 1
MKNK1 = tested on: MKNK1
MKNK2 = tested on: MKNK2
MLCK = tested on: T1, MLCK
T1 construct: gene MYLK3

MLK1 = tested on: T2, MLK1
T2 construct: gene MAP3K9

MLK2 = tested on: MLK2
MLK3 = tested on: MLK3
MRCKA = tested on: MRCKA
MRCKB = tested on: T3, MRCKB
T3 construct: gene CDC42BPB

MST1R = tested on: MST1R
MST1 = tested on: T4, MST1
T4 construct: gene STK4

MST2 = tested on: T5, MST2
T5 construct: gene STK3

MST3 = tested on: T6, MST3
T6 construct: gene STK24

MST4 = tested on: MST4
MTOR = tested on: MTOR
MUSK = tested on: MUSK
MYLK2 = tested on: MYLK2
MYLK4 = tested on: MYLK4
MYLK = tested on: MYLK
MYO3A = tested on: MYO3A
MYO3B = tested on: MYO3B
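Further: KINOMEscan kinase panel screen.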

| SMILES | %Inh (MKNK1) [%] | %Inh (MKNK2) [%] | %Inh (MLCK) [%] | %Inh (MLK1) [%] | %Inh (MLK2) [%] | %Inh (MLK3) [%] | %Inh (MRCKA) [%] | %Inh (MRCKB) [%] | %Inh (MST1R) [%] | %Inh (MST1) [%] | %Inh (MST2) [%] | %Inh (MST3) [%] | %Inh (MST4) [%] | %Inh (MTOR) [%] | %Inh (MUSK) [%] | %Inh (MYLK2) [%] | %Inh (MYLK4) [%] | %Inh (MYLK) [%] | %Inh (MYO3A) [%] | %Inh (MYO3B) [%] |
| --- | --- | --- | --- | --- | --- | --- | --- | --- | --- | --- | --- | --- | --- | --- | --- | --- | --- | --- | --- | --- |
| Cc1cc(-c2ccc3c(c2)CC[C@@H](N[C@@H](C)c2ccccc2)C3)cnc1N.Cl [GW412617] | 13 | 3 | 0 | 0 | 15 | 32 | 0 | 4 | 38 | 1 | 15 | 0 | 0 | 14 | 28 | 21 | 8 | 10 | 0 | 0 |
| Cc1ccc(NC(=O)Nc2cc(C(C)(C)C)nn2-c2ccccc2)cc1 [GSK1014915] | 28 | 91.9 | 2 | 0 | 0 | 12 | 23 | 8 | 41 | 52 | 23 | 5 | 13 | 30 | 17 | 9 | 4 | 11 | 0 | 0 |
| NC(=O)c1nnc2ccccc2c1N | 12 | 0 | 0 | 84 | 0 | 0 | 0 | 0 | 10 | 4 | 65 | 0 | 15 | 10 | 10 | 0 | 78 | 37 | 9 | 5 |
| Cc1ccc(NC(=O)Nc2cccc(Cl)c2)cc1-c1ccc(C(=O)Nc2ccncc2)cc1 [GSK1398468] | 6 | 4 | 0 | 0 | 0 | 0 | 19 | 0 | 34 | 1 | 0 | 0 | 0 | 9 | 5 | 9 | 13 | 8 | 100 | 0 |
| COc1ccc2nc(-c3cccc(C)n3)nc(Nc3ccncc3)c2c1 [GSK204919] | 0 | 9 | 0 | 0 | 0 | 7 | 38 | 94.1 | 26 | 11 | 0 | 0 | 0 | 43 | 1 | 0 | 0 | 5 | 0 | 0 |
| CC(C)(C)c1ccc(C(=O)Nc2cn3cc(Cl)ccc3n2)cc1 | 0 | 0 | 54 | 0 | 8 | 0 | 0 | 0 | 5 | 0 | 0 | 0 | 0 | 31 | 0 | 0 | 0 | 9 | 7 | 0 |
| Cl.NC(=O)c1cccc(Nc2nccc(Nc3ccc(Oc4cccc(Cl)c4)c(Cl)c3)n2)c1 [GW659008] | 8 | 4 | 0 | 0 | 33 | 0 | 26 | 0 | 0 | 15 | 0 | 10 | 0 | 0 | 13 | 21 | 14 | 3 | 6 | 3 |
| O=C1NC(=O)C(N2CCc3ccccc32)=C1c1ccccc1Cl [SB-373598] | 7 | 0 | 18 | 14 | 50 | 46 | 0 | 5 | 7 | 87 | 0 | 0 | 8 | 15 | 2 | 22 | 0 | 8 | 14 | 9 |
| O=C(O)COc1ncnc2cc(-c3ccc4[nH]ncc4c3)sc12 | 8 | 13 | 1 | 10 | 4 | 0 | 0 | 0 | 25 | 73 | 40 | 24 | 0 | 14 | 9 | 31 | 22 | 7 | 0 | 0 |
